Reference: PubChem BioAssay
Values joined by “and” are separate entries in the source; they are usually repeats but may differ in a detail not shown here. Identical values can stand only once. Active and inactive are the calls of the source. Unless noted, how the calls were made is not given here.

What was measured:
[1] = system: Wnt5a (protein binding on small-molecule microarray); test: Wnt5a binders on small-molecule microarray, primary screen, biophysical, 635/667 nm fluorescence (AID 1142); conditions: 635 nm fluorescence, higher = more signal;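 further: fluorescence read at 667 nm with signal to noise per printed feature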
[2] = cell viability in Huh7 cells, primary screen, cytotoxicity control for HCV replication inhibitor project, CellTiter-Glo luminescence, basal, 48 h (AID 1143); conditions: Huh7 HCV replicon, higher = more signal, called active from +8 up or from −8 down;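 further: Huh7 hepatoma cells carrying a hepatitis C replication reporter with no stimulus; test concentration not given here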
[3] = P. aeruginosa biofilm formation inhibitors, primary screen, PAO1 strain, BacTiter-Glo luminescence, LB-PBS (AID 1144); conditions: 12 h, higher = more signal
[4] = CREB reporter modulators without forskolin, primary screen, cell-based, PC12, CRE-LacZ reporter, unstimulated (AID 1145); conditions: no forskolin, luminescence, 4.5 h, higher = more signal, called active from +8 up or from −8 down
[5] = CREB reporter modulators under forskolin, primary screen, cell-based, PC12, CRE-LacZ reporter, forskolin-stimulated (AID 1146); conditions: luminescence, 4.5 h, higher = more signal, called active from +8 up or from −8 down;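 further: PC12 cells with 6xCRE LacZ reporter stimulated by forskolin 10 µM; beta-galactosidase reporter signal reflecting CREB driven transcription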
[6] = target: Streptavidin (Streptomyces avidinii) (UniProt P22629); test: streptavidin binders on small-molecule microarray, primary screen, artefact control for SMM compound annotation, biophysical, 635/667 nm fluorescence (AID 1147); conditions: streptavidin binding, higher = more signal;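 further: signal reflects streptavidin binding to arrayed compounds as a control protein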
Streptavidin (Streptomyces avidinii), sequence (P22629 whole entry, looked up): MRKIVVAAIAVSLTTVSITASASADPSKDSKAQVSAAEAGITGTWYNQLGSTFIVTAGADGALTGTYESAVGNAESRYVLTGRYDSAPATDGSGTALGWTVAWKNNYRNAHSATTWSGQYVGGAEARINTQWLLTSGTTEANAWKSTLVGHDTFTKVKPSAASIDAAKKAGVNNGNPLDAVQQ

[7] = small-molecule binders of probe aInhba, primary screen, biochemical, small-molecule microarray, 635/667 nm fluorescence (AID 1148); conditions: higher = more signal;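 further: score merges 667nm spot fluorescence with signal-to-noise for antibody binding to printed compounds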
[8] = target: Torsin-1A (Homo sapiens) (UniProt O14656); test: torsin A binders from cell lysate, primary screen, small-molecule microarray, wild-type, 635/667 nm (AID 1149); conditions: COS7 hTOR1A-WT lysate, 635 nm fluorescence, higher = more signal
Torsin-1A (Homo sapiens), sequence (O14656 whole entry, looked up): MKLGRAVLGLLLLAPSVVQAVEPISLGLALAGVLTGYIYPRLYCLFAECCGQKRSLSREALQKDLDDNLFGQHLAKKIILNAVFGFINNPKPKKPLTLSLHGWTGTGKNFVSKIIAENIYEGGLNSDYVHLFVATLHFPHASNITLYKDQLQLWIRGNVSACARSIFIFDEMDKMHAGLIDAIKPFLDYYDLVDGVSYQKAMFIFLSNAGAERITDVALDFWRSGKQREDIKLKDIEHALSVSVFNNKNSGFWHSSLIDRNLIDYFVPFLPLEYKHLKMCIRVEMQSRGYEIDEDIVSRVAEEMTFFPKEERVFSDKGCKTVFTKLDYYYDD

[9] = target: Torsin-1A (Homo sapiens) (UniProt O14656); test: small-molecule binders of mutant TOR1A in lysate, primary screen, cell lysate, small-molecule microarray, COS7 lysate, 635/667 nm fluorescence (AID 1150); conditions: COS7 hTOR1A mutant lysate, 635 nm fluorescence, higher = more signal;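 further: score pools 667 nm emission and signal to noise measuring lysate protein binding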
[10] = system: Sonic hedgehog protein (Shh); test: small-molecule binders of Shh protein, primary screen, biochemical, small-molecule microarray, 635/667 nm fluorescence (AID 1151); conditions: small-molecule microarray binding, 635 nm fluorescence; higher = more signal;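 further: Shh protein binding to compounds spotted on small-molecule microarray slides; score combines spot fluorescence intensity with signal-to-noise across triplicate slides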
[11] = E. coli DRC41 culture turbidity changes, primary screen, E. coli filamentation inducer project, strain DRC41, OD650, 48 h (AID 1152);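 further: E. coli MC1000 strain DRC41 lacking acrAB efflux pump and sulA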; conditions: E. coli DRC41 (acrAB sulA), higher = more signal, called active from +8 up or from −8 down
[12] = small-molecule binders of probe aLefty1, primary screen, biochemical, small-molecule microarray, 635/667 nm fluorescence (AID 1153); conditions: higher = more signal;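 further: score merges spot fluorescence with signal-to-noise ratio from the scanned slide images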
[13] = PSAC antagonists in infected red cells, primary screen, cell-based, P. falciparum Indochina, OD700, 1 h (AID 1154); conditions: P. falciparum Indochina infected RBC osmotic lysis, higher = more signal, called active from +8 up or from −8 down
[14] = PSAC antagonists in infected red cells, primary screen, cell-based, P. falciparum Indochina, OD700, 2 h (AID 1155);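 further: lysis reports solute entry through the parasite surface anion channel PSAC; channel blockers reduce lysis of infected cells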; conditions: P. falciparum Indochina infected erythrocytes, osmotic lysis OD700; higher = more signal, called active from +8 up or from −8 down
[15] = osmotic lysis modulators in infected erythrocytes, primary screen, PSAC antagonist project, cell-based, P. falciparum Indochina, OD700, 3 h (AID 1156); conditions: higher = more signal, called active from +8 up or from −8 down
[16] = PSAC antagonists in infected red cells, primary screen, cell-based, P. falciparum Indochina, OD700, 18 h (AID 1157); conditions: P. falciparum Indochina infected erythrocytes, osmotic lysis OD700, 18 h; higher = more signal, called active from +8 up or from −8 down
[17] = modulators of S6 phosphorylation in cells, primary screen, cell-based, A549, cytoblot, luminescence, serum-stimulated (AID 1158); conditions: A549 phospho-S6 cytoblot, 5 h, higher = more signal;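 further: serum-stimulated A549 lung adenocarcinoma cells; signal is phosphorylated S6 detected by cytoblot immunostaining with HRP secondary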
[18] = target: NADPH oxidase 2 (Homo sapiens) (UniProt P04839); test: NOX2-dependent H2O2 signal modulators, primary screen, NOX inhibitor project, cell-based, HEK293-NOX2, PMA-stimulated, Amplex Red fluorescence (AID 1159); conditions: 45 min, higher = more signal, called active from +8 up or from −8 down; further: test concentration not given here
NADPH oxidase 2 (Homo sapiens), sequence (P04839 whole entry, looked up): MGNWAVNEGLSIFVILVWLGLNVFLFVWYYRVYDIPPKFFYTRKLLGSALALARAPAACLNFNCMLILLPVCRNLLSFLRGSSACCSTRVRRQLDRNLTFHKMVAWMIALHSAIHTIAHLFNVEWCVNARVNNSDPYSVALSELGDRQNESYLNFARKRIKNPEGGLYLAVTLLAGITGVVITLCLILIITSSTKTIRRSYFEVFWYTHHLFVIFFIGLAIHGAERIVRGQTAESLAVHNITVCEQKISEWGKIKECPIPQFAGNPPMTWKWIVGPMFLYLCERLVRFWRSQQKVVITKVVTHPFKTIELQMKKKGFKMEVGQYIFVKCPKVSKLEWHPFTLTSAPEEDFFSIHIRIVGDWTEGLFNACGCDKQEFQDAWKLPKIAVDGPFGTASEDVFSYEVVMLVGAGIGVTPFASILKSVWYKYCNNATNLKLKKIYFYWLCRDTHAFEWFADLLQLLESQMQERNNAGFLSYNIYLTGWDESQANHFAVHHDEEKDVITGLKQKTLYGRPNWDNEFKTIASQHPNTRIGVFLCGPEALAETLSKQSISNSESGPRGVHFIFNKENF

[19] = target: NADPH oxidase 4 (Homo sapiens) (UniProt Q9NPH5); test: NOX4-dependent H2O2 signal modulators, primary screen, NOX inhibitor project, cell-based, HEK293-NOX4, tetracycline-induced, Amplex Red fluorescence (AID 1160); conditions: 45 min, higher = more signal, called active from +8 up or from −8 down
NADPH oxidase 4 (Homo sapiens), sequence (Q9NPH5 whole entry, looked up): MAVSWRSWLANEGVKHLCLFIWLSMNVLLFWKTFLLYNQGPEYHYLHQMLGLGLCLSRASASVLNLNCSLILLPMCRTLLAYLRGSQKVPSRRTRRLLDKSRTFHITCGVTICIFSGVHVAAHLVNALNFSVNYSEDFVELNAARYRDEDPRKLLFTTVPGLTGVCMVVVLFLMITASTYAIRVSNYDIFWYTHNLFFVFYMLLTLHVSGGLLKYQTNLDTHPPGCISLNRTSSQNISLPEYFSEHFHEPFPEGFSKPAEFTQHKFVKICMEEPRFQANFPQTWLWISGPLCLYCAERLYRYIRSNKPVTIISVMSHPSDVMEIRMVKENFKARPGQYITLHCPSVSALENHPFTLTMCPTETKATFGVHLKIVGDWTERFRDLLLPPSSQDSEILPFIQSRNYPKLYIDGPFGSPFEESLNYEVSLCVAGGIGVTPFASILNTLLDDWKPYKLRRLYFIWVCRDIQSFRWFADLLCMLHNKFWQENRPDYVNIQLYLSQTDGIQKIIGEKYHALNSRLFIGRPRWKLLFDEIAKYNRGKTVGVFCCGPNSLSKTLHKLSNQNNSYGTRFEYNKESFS

[20] = target: NADPH oxidase 5 (Homo sapiens) (UniProt Q96PH1); test: NOX5-dependent H2O2 signal modulators, primary screen, NOX inhibitor project, cell-based, HEK293-NOX5, Amplex Red fluorescence (AID 1161); conditions: HEK293-NOX5, ionomycin, 45 min, higher = more signal
NADPH oxidase 5 (Homo sapiens), sequence (Q96PH1 whole entry, looked up): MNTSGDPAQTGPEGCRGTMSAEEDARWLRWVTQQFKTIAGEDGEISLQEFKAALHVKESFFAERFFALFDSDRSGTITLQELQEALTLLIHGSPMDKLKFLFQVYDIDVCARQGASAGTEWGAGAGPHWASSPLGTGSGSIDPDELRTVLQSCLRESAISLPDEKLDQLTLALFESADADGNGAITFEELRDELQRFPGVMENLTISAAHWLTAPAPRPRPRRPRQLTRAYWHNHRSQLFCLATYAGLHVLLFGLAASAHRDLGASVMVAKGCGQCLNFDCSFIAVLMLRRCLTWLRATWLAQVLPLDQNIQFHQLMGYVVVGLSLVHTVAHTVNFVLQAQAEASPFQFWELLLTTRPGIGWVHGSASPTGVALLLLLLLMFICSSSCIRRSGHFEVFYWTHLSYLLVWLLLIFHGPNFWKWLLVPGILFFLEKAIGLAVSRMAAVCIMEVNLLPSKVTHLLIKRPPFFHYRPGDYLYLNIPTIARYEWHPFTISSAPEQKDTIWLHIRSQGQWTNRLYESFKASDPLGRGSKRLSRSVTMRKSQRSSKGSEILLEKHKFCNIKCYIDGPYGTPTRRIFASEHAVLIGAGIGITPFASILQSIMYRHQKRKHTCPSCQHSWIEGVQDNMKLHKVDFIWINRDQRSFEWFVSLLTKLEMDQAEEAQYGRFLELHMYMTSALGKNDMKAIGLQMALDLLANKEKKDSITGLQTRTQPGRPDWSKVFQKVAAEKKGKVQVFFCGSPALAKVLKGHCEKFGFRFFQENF

SMILES | composite z-score [1] | z-score [2] | z-score [3] | z-score [4] | z-score [5] | composite z-score [6] | composite z-score [7] | composite z-score [8] | composite z-score [9] | composite z-score [10] | z-score [11] | composite z-score [12] | z-score [13] | z-score [14] | z-score [15] | z-score [16] | z-score [17] | z-score [18] | z-score [19] | z-score [20]
C[C@@H]1CC[C@@H](C(=O)O)N[C@H]1c1ccc(-c2ccco2)cc1 | 0.266 | 0.0233 (inactive) | -0.778 (inactive) | -0.339 (inactive) | -0.885 (inactive) | 0.192 | -0.0791 | 1 | 0.406 | 0.611 | -0.601 (inactive) | 0.0721 | 0.732 (inactive) | 1.2 (inactive) | 0.871 (inactive) | 0.883 (inactive) | -0.282 | -0.71 (inactive) | 0.156 (inactive) | 0.798
C=CCN(CCCC)C(=O)C(c1cccs1)N(C(=O)/C=C\C(=O)O)c1ccc(CCO)cc1 (stereo not given) | -0.118 and -0.341 | 0.197 (inactive) and 0.617 (inactive) | -0.568 (inactive) and 0.123 (inactive) | -0.0818 (inactive) and 0.195 (inactive) | -0.21 (inactive) and -0.185 (inactive) | -0.874 and -1.49 | -0.195 and -0.331 | -1.2 and -3.21 | -2.35 and -1.52 | -0.463 and -1.18 | 0.369 (inactive) and 0.133 (inactive) | -0.279 and -0.147 | 0.855 (inactive) and 1.03 (inactive) | -0.14 (inactive) and -0.182 (inactive) | 0.517 (inactive) and 0.0377 (inactive) | 0.0866 (inactive) and 0.233 (inactive) | 0.0768 and 0.0738 | 0.377 (inactive) and 0.12 (inactive) | -0.432 (inactive) and -0.518 (inactive) | 1.18 and -0.0206
COC(=O)C1=C(C)N(Cc2ccccc2)C2=C3C(=O)N(C)C(=O)[C@@H]3[C@@](O)(C(=O)OC)C(=O)N2[C@@H]1c1ccccc1 | 0.147 and 0.126 | 0.961 (inactive) and -0.294 (inactive) | -0.153 (inactive) and -0.448 (inactive) | 2.18 (inactive) and 0.992 (inactive) | -0.152 (inactive) and -0.755 (inactive) | 0.378 and 0.131 | 0.038 and 0.0173 | 0.154 and 0.161 | 0.491 and 0.207 | -0.004 and 0.436 | 0.71 (inactive) and -0.313 (inactive) | 0.0341 and 0.0278 | -0.188 (inactive) and -1.06 (inactive) | -0.215 (inactive) and -1.49 (inactive) | -0.745 (inactive) and -0.379 (inactive) | -0.339 (inactive) and -1.77 (inactive) | -0.137 and 1.48 | 1.13 (inactive) and -0.926 (inactive) | 0.507 (inactive) and 0.254 (inactive) | -0.0308 and 0.418
C[N+](C)(C)CCCCCCNC(=O)[C@H]1C[C@H]2C(=O)N[C@@H](CCCC[N+](C)(C)C)C(=O)N2[C@H]1c1ccc(O)cc1 | 0.0916 and 0.169 | -2.26 (inactive) and 0.0462 (inactive) | -0.978 (inactive) and -0.491 (inactive) | -1.22 (inactive) and 0.423 (inactive) | 0.188 (inactive) and -0.798 (inactive) | -0.52 and -0.486 | -0.131 and -0.0313 | -0.0883 and -0.172 | 0.0293 and -0.103 | 1.14 and 1.93 | 0.167 (inactive) and 0.234 (inactive) | -0.0523 and -0.127 | 0.453 (inactive) and 0.892 (inactive) | -1.12 (inactive) and 0.591 (inactive) | -1.11 (inactive) and -2.09 (inactive) | -1.46 (inactive) and 0.0065 (inactive) | 0.0304 and -0.109 | -1.5 (inactive) and 0.235 (inactive) | -0.479 (inactive) and 0.249 (inactive) | -3.22 and 0.0348
CO[C@H]1COC(=O)[C@H](C)NC(=O)CC=C[C@@H](C)[C@H](OC)COC(=O)CC=C[C@@H]1C | 0.155 | 0.0447 (inactive) | -0.506 (inactive) | 1.51 (inactive) | -0.41 (inactive) | 0.14 | -0.237 | 1.85 | 1.81 | 1.62 | 0.343 (inactive) | -0.149 | -0.0029 (inactive) | 0.147 (inactive) | 0.597 (inactive) | -0.0165 (inactive) | -0.248 | 1.45 (inactive) | -1.65 (inactive) | -0.796
Cc1cc2c(nc1C)CCCN2CC(O)CN1CCCc2nc(-c3ccc(Br)cc3)ccc21 (stereo not given) | 0.573 and 1.08 | -0.721 (inactive) and -1.07 (inactive) | -0.0664 (inactive) and 0.806 (inactive) | 0.0167 (inactive) and 0.382 (inactive) | -0.362 (inactive) and -0.274 (inactive) | 1.4 and 1.8 | 0.496 and 0.639 | 0.501 and 0.62 | 0.797 and 0.251 | 1.13 and 1.11 | -0.402 (inactive) and -0.327 (inactive) | 0.585 and 0.584 | 12.1 (active) and 8.25 (active) | 1.55 (inactive) and 0.974 (inactive) | 1.59 (inactive) and 1.02 (inactive) | 0.739 (inactive) and 0.394 (inactive) | 0.0832 and -0.44 | 1.74 (inactive) and 1.1 (inactive) | -1.98 (inactive) and -1.54 (inactive) | -2.82 and -2.56
COC(=O)C1=C(C)N(Cc2ccccc2)C2=C(C(=O)c3ccccc3)[C@H](c3ccccc3)[C@@](O)(C(=O)OC)C(=O)N2[C@@H]1c1ccccc1 | 0.0925 and 0.179 | -2.35 (inactive) and 0.428 (inactive) | -1.1 (inactive) and -0.472 (inactive) | 3.09 (inactive) and -0.989 (inactive) | 0.415 (inactive) and -1.18 (inactive) | 0.077 and -0.118 | 0.0173 and -0.224 | 0.0486 and 0.0903 | 0.483 and -0.0314 | 0.557 and 0.757 | 0.809 (inactive) and 0.498 (inactive) | -0.234 and -0.168 | 1.74 (inactive) and 0.552 (inactive) | 0.852 (inactive) and 0.417 (inactive) | -0.326 (inactive) and -0.171 (inactive) | 0.442 (inactive) and 0.39 (inactive) | 0.533 and -0.266 | 1.06 (inactive) and 0.0122 (inactive) | 0.59 (inactive) and -0.238 (inactive) | 1.59 and 0.157
C=CCN(CCCC)C(=O)C1N(c2c(Cl)cccc2CO)C(=O)C2C(C(=O)O)C3C=CC21O3 (stereo not given) | -0.77 and -0.986 | -0.0286 (inactive) and -0.784 (inactive) | 0.0942 (inactive) and -2.19 (inactive) | -0.887 (inactive) and -1.3 (inactive) | -0.718 (inactive) and -0.285 (inactive) | -1.03 and -2 | -0.231 and 0.72 | -1.67 and 1.69 | -0.696 and 0.827 | -0.979 and -1.17 | -0.074 (inactive) and 2.24 (inactive) | -0.0544 and 0.452 | 1.2 (inactive) and 1.94 (inactive) | 1.05 (inactive) and 0.871 (inactive) | 0.116 (inactive) and 0.127 (inactive) | 0.162 (inactive) and 0.432 (inactive) | -0.352 and 0.113 | 0.6 (inactive) and 0.353 (inactive) | -0.381 (inactive) and -0.863 (inactive) | -0.708 and 0.0892
COc1ccc(COC(=O)NN=C2C[C@@H](O)[C@@H](O)[C@@H]3[C@@H]4C(=O)N(C(C)(C)C)C(=O)[C@@H]4CC[C@H]23)cc1 | -0.0647 | -1.47 (inactive) | 0.439 (inactive) | 0.876 (inactive) | 0.479 (inactive) | -0.199 | -0.151 | 0.656 | -0.178 | 0.352 | 0.91 (inactive) | 0.0169 | 1.91 (inactive) | -1.4 (inactive) | 0.708 (inactive) | -1.93 (inactive) | 1.25 | -0.818 (inactive) | 0.00608 (inactive) | -1.43
C=C[C@H](OC)[C@@H](O)c1ccc(OCCO)cc1 | -0.181 and -0.509 | -0.238 (inactive) and 0.881 (inactive) | -0.354 (inactive) and -1.35 (inactive) | 0.833 (inactive) and -0.0533 (inactive) | 0.2 (inactive) and -1.46 (inactive) | -1.59 and -1.75 | -0.258 and -0.244 | -1.15 and -1.11 | -0.812 and -1.99 | -0.459 and -0.143 | -0.389 (inactive) and 0.805 (inactive) | -0.328 and -0.147 | 0.749 (inactive) and 0.142 (inactive) | 0.305 (inactive) and 0.0012 (inactive) | -0.442 (inactive) and -0.321 (inactive) | 0.0568 (inactive) and 0.352 (inactive) | 0.136 and 0.135 | 0.844 (inactive) and -0.354 (inactive) | -1.32 (inactive) and -0.339 (inactive) | -0.372 and 0.317
